Among the data in ChEMBL document CHEMBL4513216, “Probing the Open Global Health Chemical Diversity Library for Multistage-Active Starting Points for Next-Generation Antimalarials” (ACS Infect Dis, 2020) are INHIBITION values, retold here.

In all, about 68,000 compounds went through this assay and about 2,700 (4%) showed an effect of 50% or more. Many of the other results were omitted from the sample, so strong results are more common in it than they were.

The assay relates to Plasmodium berghei. Briefly: Screen against P. berghei liver stage (PbLuc), transformed with Luciferase, at 2uM. Particulars: tested at 2 uM. In kind it is functional, HepG2.
For `O=C(Nc1nc(-c2ccccc2)ns1)N1CCN(C(=O)C2CC2)CC1`, the INHIBITION is 7.3%.

Consider `O=C(NCCCO)Nc1cnc2cc(Cl)ccc2c1O`, for which the INHIBITION is on record as 47.4%.

For `Fc1ccc(F)c(CN2CCC(c3cc4ncccc4cn3)CC2)c1`, the INHIBITION is reported as -20.28%.

Take `O=C(C[S+]([O-])Cc1cccc(F)c1)NC1CCCC1` (stereo not drawn): the INHIBITION was determined as 27.67%.

Take `CC(CNC(=O)c1cnccn1)Oc1cccc(Br)c1` (stereo not drawn): the INHIBITION is on record as 30.75%.

Turning to `O=C1CCCN1CCCNCc1cc(O)c2cccc(F)c2n1`, the INHIBITION is recorded as 53.12%.

`Cc1ccc(CC(=O)N2CCCC(n3nc(C)cc3C)C2)cn1` (stereo not drawn): the INHIBITION worked out at 5.59%.

With `Cc1ccc2nc(C)c(C)c(C(=O)NCCCn3cnnc3)c2c1`, the INHIBITION was 10.78%.

As for `CCSC(C)C(=O)N1CCC(c2nn(C)c(=O)n2-c2ccccc2)CC1` (stereo not drawn), the INHIBITION was found to be -45.11%.

Take `CN(Cc1n[nH]c2c1CCCC2)c1nc(C2CC2)nc2c1CCNCC2`: the INHIBITION is on record as 14.55%.

`CCn1nc(C)cc1C(=O)N1CC[C@H](OC)[C@H]2CN(CC3CC3)C[C@H]21`: the INHIBITION is reported as 24.51%.

As to `CN(C)C(=O)CO[C@H]1CN(Cc2ccccc2)[C@@H]2CCCO[C@H]12`, the INHIBITION is reported as 45.56%.

On to `COc1ccccc1C1(CNc2ccnc(C(=O)N(C)C)c2)CC1`, for which the INHIBITION came to 67.44%.

For `NCCn1nc(C2CCN(Cc3ccccc3)C2)c2nccnc21` (stereo not drawn), the INHIBITION is 8.26%.

With `CS(=O)(=O)Cc1nc(CNc2ccc(F)c(F)c2)cs1`, the INHIBITION stood at 56.49%.

As to `O=C(NCc1cc[nH]n1)N1CCN(c2ccccc2Cl)CC1`, the INHIBITION turned out to be -56.99%.

Take `O=c1c(Cc2ccc(Cl)cc2Cl)c(O)ccn1CC1CC1`: the INHIBITION was 31.56%.

Regarding `Cc1ccc(-c2nc(C3CCN(C(=O)c4ccnn4C)CC3)no2)cn1`, the INHIBITION was 10.65%.

As for `Cc1nc(CN2CCCC2c2noc(C3CC3)n2)nc2ccccc12` (stereo not drawn), the INHIBITION is listed as 22.29%.

As for `COCC1CN(C(=O)Cc2cccc(F)c2)Cc2ccnn2C1` (stereo not drawn), the INHIBITION came to 13.52%.

With `O=C(NCCc1ccccn1)[C@@]12CCO[C@@H]1CCN(CC1CC1)C2`, the INHIBITION was found to be 51.81%.

With `CCCNc1ncc(CN2CCC3(CCNC(=O)CC3)CC2)cn1`, the INHIBITION stood at 56.78%.

For the compound `CCOC(=O)[C@]12CCCN(Cc3cccs3)C[C@H]1CN(C(C)=O)C2`, the INHIBITION came to -12.74%.

With `CN1CC(C(=O)NCCc2ccc(F)c(Br)c2)CC1=O` (stereo not drawn), the INHIBITION was -5.13%.

With `Cc1nc(C2CCCN2CC(=O)NCCOc2ccc(F)cc2)no1` (stereo not drawn), the INHIBITION is 20.57%.

Take `COc1ncccc1CNC(=O)c1csc(Br)c1`: the INHIBITION is reported as -12.08%.

Regarding `O=C([C@@H]1CCO[C@@H]2CCN(Cc3cccs3)C[C@H]21)N1CCCCO1`, the INHIBITION is listed as 27.44%.

With `CN(Cc1ccc(Cl)s1)C(=O)COc1cccc(C(N)=O)c1`, the INHIBITION is 34.61%.

Take `CS(=O)(=O)CCOCCNc1ccc2ccc(F)cc2n1`: the INHIBITION is 35.63%.

For the compound `CCC[C@@H]1CN(c2ncnc3sccc23)C[C@H]1C(=O)O`, the INHIBITION is 51.48%.

Take `CCOCC(O)CN1CCN(C(=O)c2ccccc2Cl)CC1` (stereo not drawn): the INHIBITION is on record as -45.23%.

In the case of `O=C1NCCN(CC2CCCCC2)C1CC(=O)N1CCc2n[nH]cc2C1` (stereo not drawn), the INHIBITION is on record as 5.17%.

Consider `Fc1ccc(CN2CCC3(CC2)CCN(c2ncccn2)CC3)cc1`, for which the INHIBITION is on record as 26.94%.

Regarding `Cc1cnn(CCNCc2ccc(OCc3ccncc3)cc2)c1`, the INHIBITION is listed as 40.88%.

For the compound `CN1CCN(C(=O)C[C@@H]2COC[C@H]3CN(c4ccncn4)C[C@@H]23)CC1`, the INHIBITION is -69.07%.

For the compound `Cc1c(C)c(C)c2[nH]c(-c3cn(C4CCNCC4)nn3)nc2c1C`, the INHIBITION is on record as 52.66%.

Take `O=C(NCc1nnc2n1CCC2)N1CCc2sccc2C1`: the INHIBITION is on record as 15.67%.

Take `NCCn1cc(C(=O)NCc2ccccc2-n2cccn2)nn1`: the INHIBITION is on record as 28.67%.

On to `N#CC1(NC(=O)COC(=O)Cc2cc(Cl)c3c(c2)OCCO3)CCCC1`, for which the INHIBITION amounted to 17.14%.

Regarding `Cn1cc(CN2C[C@H](N3CCOCC3)[C@@H]3OCCC[C@@H]32)cn1`, the INHIBITION is recorded as -3.36%.

With `O=C(NCCc1ccncc1)c1ccc(N2CCOCC2)cc1`, the INHIBITION stood at 68.9%.

On to `CCC1=N[C@@]2(CC[C@@H]3CN(S(=O)(=O)CC(C)C)C[C@@H]32)C(=O)N1CC`, for which the INHIBITION was found to be 47.53%.

For the compound `CC(C)(C)n1ncc(NCC(O)c2ccccc2C(F)(F)F)c(Cl)c1=O` (stereo not drawn), the INHIBITION was 6.26%.

Regarding `CO[C@H]1CCN(C(=O)Cc2ccsc2)[C@@H]2CN(CC3CC3)C[C@H]12`, the INHIBITION is recorded as 22.16%.

With `Cc1cccc(-c2ncc(CNC(C)CO)cn2)c1` (stereo not drawn), the INHIBITION amounted to -53.16%.

Turning to `CN(CCCNC(=O)c1ccc(C#N)cc1)CC(F)(F)F`, the INHIBITION is given as 26.11%.

For the compound `CC(c1ccon1)N(C)S(=O)(=O)NCc1ccccc1` (stereo not drawn), the INHIBITION is -6.7%.

As to `CC(C)N(C)Cc1nnc2n1CCCN(c1cnccn1)C2`, the INHIBITION was 20.01%.

Consider `COCCN(Cc1ccc(C)o1)C(=O)Nc1nnc2ccccn12`, for which the INHIBITION was 33.9%.

Turning to `CCCC1(CO)CCCN(C(=O)CCCn2nc(C)cc2C)C1` (stereo not drawn), the INHIBITION is recorded as 1.1%.

For the compound `O=C1CO[C@@H]2CN(CC3CC3)C[C@H]2N1Cc1cccc(F)c1`, the INHIBITION stood at 52.81%.

As to `c1cncc(-c2ccc3c(c2)C2(CC3)CCN(c3nncs3)CC2)c1`, the INHIBITION is on record as 12.3%.

Regarding `Cc1n[nH]c(C)c1C1CCCN1C(=O)c1cc(Br)c[nH]1` (stereo not drawn), the INHIBITION was determined as 56.21%.

As to `Cc1nc(N2CCC(O)(c3ccc(F)cc3)CC2)c2c(C)nn(C)c2n1`, the INHIBITION is 15.92%.

As to `Cc1noc(CCNS(=O)(=O)N2CCCC2c2ccco2)n1` (stereo not drawn), the INHIBITION was found to be 51.76%.

`CCn1c(Cn2cncn2)nnc1C1CCN(C2CCNCC2)CC1`: the INHIBITION is reported as 19.49%.

As to `COC(=O)c1ccc(C2CC(=O)Nc3c2cnn3C)cc1` (stereo not drawn), the INHIBITION was determined as 13.95%.

With `CC(Oc1cc(Cl)cc(Cl)c1)C(=O)NCCS(N)(=O)=O` (stereo not drawn), the INHIBITION came out at -10.59%.

On to `CNC(=O)c1ccc(OC)c(NCc2ncc(-c3cccs3)o2)c1`, for which the INHIBITION was found to be 2.67%.

Consider `Cc1ccc(-c2noc(CN3CCCC(Cn4cncn4)C3)n2)cc1` (stereo not drawn), for which the INHIBITION is -35.33%.

`Cc1csc(C2CCCN(C(=O)c3cccc4c3OCO4)C2)n1` (stereo not drawn): the INHIBITION came to 57.11%.

With `CCCS(=O)(=O)N1CCC2(CC1)CCn1c(-c3cnn(C)c3)cnc12`, the INHIBITION is 18.05%.

As to `CC1(C)[C@@H]2CC=C(CN3CCCn4nc(C(=O)NCCO)cc4C3)[C@H]1C2`, the INHIBITION was 53.17%.

Take `CCc1nccn1CCCNC(=O)c1cnn(-c2ccccc2OC)c1`: the INHIBITION is given as -9.69%.

For the compound `COc1cc(C)nc(N2CCN(C(=O)CCc3cscn3)CC2)n1`, the INHIBITION was -8.58%.

With `COCCS(=O)(=O)NCC(C)c1cccc(C)c1` (stereo not drawn), the INHIBITION is 72.49%.

In the case of `Cc1cc(CN2C[C@@H]3CC[C@H]2CN(C2Cc4ccccc4C2)C3)on1`, the INHIBITION was 17.28%.

Consider `Cc1cc(C)c2c(OCC(=O)N(C)CC(=O)NC(C)C)nn(C)c2n1`, for which the INHIBITION is 44.95%.
